High-throughput results (PubChem BioAssay)
Rows were chosen to be rich in hits. Some 4.5% of all compounds tested hit in one or more screens of this group.
BJeLR lethal = kills HRASV12-expressing BJeLR cells | BJeLR (HRASV12) viability, CellTiter-Glo ATP luminescence, 48 h | hit rate 0.17% among 300,000 | inhibition, % (concentration not given with the values); in the data active = inhibition above about 50%; inconclusive = no clear call, values can overlap the other calls
PrPC TRFRET = cell surface PrPC inhibition, primary TR-FRET screen. P04156. hit rate 0.43% among 370,000. TR-FRET read-out. inhibition, % at 13.8 µM; in the data active = inhibition above about 24%; note: 0% = median of the test wells and 100% = reference compound wells
GDH-TPI inh = inhibits GDH-TPI coupling enzymes, artifact for Mtb FBA screen; GDH-TPI coupled enzyme counterscreen, NADH absorbance; inhibition, % at 4.8 µM; hit rate 1.2% among 360,000; AID 588335; in the data active = inhibition above about 30%;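 note: 0% = DMSO wells and 100% = wells lacking the enzyme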
PfHsp40 yeast = rescue of PfHsp40-mediated yeast toxicity; S. cerevisiae expressing PfHsp40, growth rescue, ATP luminescence; growth rescue, % at 12.5 µM; hit rate 0.68% among 340,000; AID 504582; in the data active = growth rescue above about 28%, passing the limit was not always enough; inconclusive = no clear call, values can overlap the other calls;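 note: yeast W303a lacking pdr1 and pdr3 grown in galactose medium; growth measured after three days at 30 °C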
Mtb FBA inh = Mtb fructose-bisphosphate aldolase inhibition; purified M. tuberculosis FBA, fluorescence read-out; inhibition, % at 1 µM; hit rate 2.3% among 360,000; in the data active = inhibition above about 27%;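 note: 0% = vehicle and 100% = reference inhibitor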
PrP 5UTR inh = suppresses PrP 5' UTR mRNA reporter expression. cell-based PrP 5' UTR mRNA reporter, plate reader. inhibition, % (test concentration not listed). AID 488862. hit rate 0.35% among 340,000; in the data active = inhibition above about 52%; note: 0 = median of the neutral control wells
PrPC TRFRET cf = cell surface PrPC inhibition, TR-FRET confirmation; inhibition, % at 13.8 µM; hit rate 65% among 1,500; shares compounds with PrPC TRFRET; cell surface PrPC level; in the data active = inhibition above about 25%
LD9 tox = kills or reduces viability of LD9 cells in PrPc counter-screen. shares compounds with PrPC TRFRET. LD9 cells cytotoxicity, luminescence viability. inhibition, % at 13.8 µM. hit rate 29% among 1,500. AID 743201; in the data active = inhibition above about 9.5%
* marks the source's active call; other numbers are inactive results; ? = inconclusive; . = not tested or not shown.

SMILES | BJeLR lethal | PrPC TRFRET | GDH-TPI inh | PfHsp40 yeast | Mtb FBA inh | PrP 5UTR inh | PrPC TRFRET cf | LD9 tox
CC1CC(C)CC(C)C(O)C(C#N)=CC=CCC(C2CCCC2C(=O)O)OC(=O)CC(O)C(C)C1 (stereo not given) | . | 86.6* | -1.7 | 400.8* | -1.5 | 51.3 | 98.2* | 51.1*
Cc1cccc(OCC(=O)NCCCNC(=O)c2ccncc2)c1 | 8.3 | 0.6 | -6.5 | 0.5 | 1.4 | -11.1 | . | .
Cc1nc(Nc2ncc(C(=O)Nc3c(C)cccc3Cl)s2)cc(N2CCN(CCO)CC2)n1 | . | 24.7* | . | . | . | . | 19.4 | 0.8
CC(=O)N1c2ccc(S(=O)(=O)NCCC(=O)NCCc3ccc(C)cc3)cc2CC1C (stereo not given) | 9.7 | 7.5 | 6.3 | 0.4 | -1.4 | -21.8 | . | .
COc1cccc(Nc2ccc(-n3ccnc3)nn2)c1 | 2.3 | -3.7 | -2.5 | -2.3 | -1.1 | -17.5 | . | .
O=C(Nc1c(-c2cccs2)nc2ccccn12)c1ccc2ccccc2c1 | -1.4 | . | . | . | . | . | . | .
CCCNC(=O)c1cc(Cl)c(NC(=O)C2=C(C)OCCS2)cc1OC | -1.9 | 26.2* | 7.3 | -2.3 | -0.2 | -27.8 | 31.9* | -2.2
O=C(Cc1cc(C(F)(F)F)cc(C(F)(F)F)c1)Nc1c(-c2ccccc2)[nH][nH]c1=O | . | -0.9 | . | . | . | . | . | .
O=C1OCCN1C(=O)[C@H]1[C@H](c2ccc(F)cc2)C(c2cccc(Cl)c2)=NN1c1ccccc1 | . | 2.4 | 4.5 | -0.9 | 26.4 | -14.7 | . | .
Cc1ccc(S(=O)(=O)c2cc3c(=O)n4ccccc4nc3n(Cc3ccco3)c2=N)cc1C | -2.6 | -12.1 | . | . | . | . | . | .
Cc1nnc(NC(=O)c2ccc3c(c2)OCO3)s1 | -3.8 | 6.1 | 3.5 | -1.2 | 6.2 | -49.2 | . | .
CCOC(=O)c1c(C)[nH]sc1=S | 4.6 | 20.6 | 29.4 | -0.8 | 1.3 | -7.2 | . | .
CCCC(=O)NC(c1ccc(OC)cc1)c1ccc2cccnc2c1O (stereo not given) | 30.8 | 27.2* | 6.7 | -1.0 | -0.9 | 16.0 | 26.0* | 31.7*
CNC(=S)/N=C/NOCc1ccc(Cl)cc1Cl | 2.6 | 35.9* | 1.0 | 14.9 | -2.4 | -30.7 | 45.0* | 35.0*
Cc1ccc(NC(=O)Cn2c(-c3ccc(F)cc3)cnc2SCC(=O)Nc2c(C)cccc2C)cc1 | -7.4 | 6.9 | 3.4 | 0.0 | -1.0 | -9.4 | . | .
Cc1cc(NCCO)c2ccccc2n1 | 1.5 | -3.3 | 6.9 | -0.9 | -0.3 | -21.0 | . | .
COc1ccc(S(=O)(=O)/N=C2/C=CC(=O)C(C)=C2C)cc1 | -1.8 | . | -4.2 | -1.1 | 4.4 | -7.0 | . | .
CCC(=O)N1CCN(c2ccc(NC(=O)c3ccc([N+](=O)[O-])o3)cc2Cl)CC1 | 10.9 | 38.5* | 8.6 | 9.0 | 1.6 | -65.0 | 21.2 | 96.7*
COc1ccc(C(=O)N2CCC(Oc3cccnc3)CC2)c(OC)c1 | . | -2.7 | . | . | . | . | . | .
CSCCCNC(=S)N1CCN(c2ccc(C(C)=O)cc2)CC1 | 1.4 | -0.6 | 26.8 | 3.1 | -2.5 | -5.8 | . | .
CN1C(=O)C(C)(C)c2cc(S(=O)(=O)N3CCCC(C(=O)Nc4ccc(Cl)cc4)C3)ccc21 (stereo not given) | 7.4 | 80.6* | 6.6 | 0.6 | -0.9 | -19.1 | 73.2* | 4.4
O=S(=O)(CC1NCc2cc(F)ccc21)NCCc1ccccc1 (stereo not given) | . | -1.6 | . | . | . | . | . | .
Cn1c(=O)c2c(SCC(=O)N3CCCCC3)nc(-c3ccccc3F)nc2n(C)c1=O | 2.2 | 3.3 | 4.8 | -1.6 | 1.0 | -3.7 | . | .
N#Cc1c(-c2cccs2)nc(SCc2ccc(Cl)cc2)[nH]c1=O | -6.8 | 109.0* | 2.9 | 4.0 | 4.1 | -23.9 | 119.1* | -7.2
COc1cc(C(=O)N[C@@H](C)C(=O)N2CCC3(CC2)NCCc2[nH]cnc23)cc(OC)c1OC | 4.2 | 24.7* | -5.2 | -0.5 | 2.1 | -27.6 | 5.5 | 3.7
SMILES | BJeLR lethal | PrPC TRFRET | GDH-TPI inh | PfHsp40 yeast | Mtb FBA inh | PrP 5UTR inh | PrPC TRFRET cf | LD9 tox
O=C(CNc1ccc2ccccc2c1)N/N=C/c1ccc(C(=O)O)cc1 | 0.1 | -5.5 | 11.3 | 0.5 | -0.8 | -17.4 | . | .
CC(C)N1CCc2c(sc(NC(=O)c3ccc([N+](=O)[O-])o3)c2C(N)=O)C1 | 4.7 | 48.6* | 9.3 | 0.1 | -14.1 | 95.4* | 62.5* | 54.3*
COc1ccc(C(CC(=O)O)NC(=O)c2sc3ccccc3c2Cl)cc1 (stereo not given) | 0.9 | 34.2* | 7.5 | -0.7 | -1.6 | -16.1 | 38.5* | -4.1
CC(=O)c1c(C(=O)O)[nH]c(C(=O)O)c1C | -0.8 | -4.7 | -8.0 | 0.2 | -4.1 | -16.2 | . | .
O=C(NNc1ccccc1Br)C(O)(c1cccc(C(F)(F)F)c1)c1cccc(C(F)(F)F)c1 | 3.6 | 30.1* | 6.5 | -0.4 | 2.2 | -27.0 | 5.9 | 1.4
CCOC(=O)c1c(-c2ccc(C)s2)csc1N | 1.7 | 70.4* | 2.5 | -0.6 | 1.1 | -1.4 | 53.8* | -1.9
O=C(CN1C(=O)S/C(=C\c2ccccc2)C1=O)NCCCn1ccnc1 | 8.9 | -4.3 | 24.8 | 0.0 | -11.7 | -22.7 | . | .
CCCCNc1nnc(SCC(=O)c2c(N)n(CCC)c(=O)[nH]c2=O)s1 | . | 7.2 | 1.0 | 0.1 | -0.8 | -15.0 | . | .
O=C(NCc1cccc(Cl)c1)c1cc(COc2ccc3ncccc3c2)on1 | -0.4 | 24.6* | 8.1 | 20.6 | 3.7 | -14.9 | 25.8* | 15.0*
Cc1nonc1C(=O)N/N=C/c1ccc([N+](=O)[O-])o1 | -2.7 | -17.0 | 7.5 | 1.9 | -6.3 | -24.9 | . | .
COC(=O)C[C@H]1CC[C@@H]2[C@H](COc3ccc(NC(=O)c4cccc(Cl)c4)cc3C(=O)N2C)O1 | . | -9.3 | . | . | . | . | . | .
Cc1cc(C)c(S(=O)(=O)NCc2ccc3c(c2)cc(C)n3C)c(C)c1 | -6.2 | 39.1* | 1.4 | 0.5 | -0.8 | 4.0 | 43.4* | -2.0
Cc1cc(C)n(-c2cc(C(C)(C)C)nc3c(-c4ccccc4)cnn23)n1 | 1.9 | -3.0 | 5.9 | 9.4 | 1.9 | -93.5 | . | .
O=C(O)CSc1ncnc2sc3c(c12)CCC3 | -1.0 | 46.6* | -5.6 | 0.0 | 14.1 | 1.6 | 50.4* | -4.8
CC(=O)Nc1ccc(S(=O)(=O)NCc2ccc3c(c2)cc(C)n3C)cc1 | 3.9 | 34.5* | 12.6 | 0.5 | 0.3 | -9.2 | 11.3 | 3.4
COc1cccc(NC(=O)NC2CCCCN(Cc3ccc(C)cc3)C2=O)c1 (stereo not given) | . | 25.0* | . | . | . | . | 15.7 | -5.8
COc1ccc(CN(CCN2CCOCC2)C(=O)c2cc(F)ccc2C)cc1OC | . | -2.9 | . | . | . | . | . | .
O=C(CSc1nc2ccccc2[nH]1)NN=Cc1c(F)cccc1Cl | . | 4.2 | . | . | . | . | . | .
COc1cccc(OC(=O)CSc2nnc(-c3ccccc3Br)o2)c1 | 9.4 | 32.4* | 9.1 | -0.1 | 0.6 | -24.9 | 38.2* | 1.4
